Measured values reported in ChEMBL document CHEMBL1157539, “Thousands of chemical starting points for antimalarial lead identification” (Nature, 2010).

These compounds were tested on Plasmodium falciparum (assay: GSK_TCMDC: Inhibition of Plasmodium falciparum 3D7 in whole red blood cells, using parasite LDH activity as an index of growth. Test compounds present at 2uM).
Type: functional

| SMILES | Inhibition [%] |
| --- | --- |
| CCC[C@@H]([C@@H](CC(C)C)C(=O)N[C@@H](CCCCNC(=O)OCc1ccccc1)C(=O)Nc1ncccn1)N(O)C=O | 100 |
| COC(=O)C(NC(=O)NC1CCN(c2ccnc(Nc3ccc(F)cc3)n2)C1)c1ccccc1 (stereo not drawn) | 87 |
| O=C(NCCCCN1CCC(c2ccc3c(c2OCC(O)c2ccc(Cl)cc2)CCCC3)CC1)c1ccc(-c2ccc(C(F)(F)F)cc2)cc1 (stereo not drawn) | 89 |

What follows are compounds tested on Plasmodium falciparum (assay: GSK_TCMDC: Inhibition of Plasmodium falciparum Dd2 in whole red blood cells, using parasite LDH activity as an index of growth. Test compounds present at 2uM).
Type: functional

| SMILES | Inhibition [%] |
| --- | --- |
| COc1ccc2nccc([C@@H](O)CN3CCC(NCc4nc5c(cc4F)SCC(=O)N5)C(F)C3)c2c1.Cl (stereo partly drawn) | 49 |
| COc1ccccc1CN1CCC(NC(=O)c2ccc(-c3cccc(Cl)c3)s2)CC1.O=C(O)C(F)(F)F | 9 |
| O=C(O)C(F)(F)F.c1ccc(C(c2ccccc2)N2CCC(NCc3ccc(OCCCN4CCCCC4)cc3)CC2)cc1 | 100 |
| C=CCN(c1nc(NC)nc(NCc2c(OC)cccc2OC)n1)C1CCCC1 | 70 |
| OCCN1CCN(c2nc(Nc3cccc(F)c3)c3cnn(-c4ccccc4)c3n2)CC1 | 76 |
| COc1cc2nc(C)nc(Nc3ccc(Oc4ccccc4)cc3)c2cc1OC.Cl | 72 |
| C=CCn1c(Sc2ccc(C#N)c([N+](=O)[O-])c2)nnc1-c1cccc(Cl)c1 | 54 |
| CC[C@H](C)CNC(=O)c1cncc(-c2ccc(CNC3Cc4ccccc4C3)cc2)c1.O=C(O)C(F)(F)F | 95 |
| COCCCNC(=N)c1ccc(NC(=O)c2ccc(C(=O)Nc3ccc(C(=N)NCCCOC)cc3)cc2)cc1.Cl | 99 |
| Cc1ccc(CN2CCCN(Cc3cccc(NC(=O)c4ccc(-c5ccccc5)cc4)c3)CC2)cc1C.O=C(O)C(F)(F)F | 19 |
